In the library only some 27% were active in any assay of this set; here they are far more common.
CYP2C9 inh: blocks human cytochrome P450 2C9; P11712; 96,000 tested, 20% active; CYP2C9 Supersomes, luciferin-H conversion, luminescence; AID 777; inhibition, % at 5 µM;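 active means blocking of liver enzyme CYP2C9 beyond about 50% at 5 µM, limit read from the data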
CYP2C19 inh: blocks human cytochrome P450 2C19; P33261; inhibition, % at 5 µM; 96,000 tested, 21% active; CYP2C19 Supersomes, luciferin-H EGE luminescence, 30 min;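 active means CYP2C19 inhibition above a set limit at 5 µM in the primary screen, cut at about 50% in these data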;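 further: plate controls were negative control wells for no effect and 2.5 mM tranylcypromine positive control for full effect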
CYP2C19 act: activators of human cytochrome P450 2C19; P33261; recombinant CYP2C19, luciferin-H EGE luminescence; hits give high values; 0 = fully inhibited enzyme, 1 = untreated enzyme; activation factor at 5 µM; 96,000 tested, under 10 active;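 active means activation factor of at least 2 at 5 µM in the primary screen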;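 further: 0 = wells with 2.5 mM tranylcypromine and 1 = vehicle-only wells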
sEH act: activators of human soluble epoxide hydrolase; P34913; purified human sEH enzymatic activity, activator screen; activation, % at 2 µM; 91,000 tested, 0.04% active; in the data active means activation above about 37%
Target sequence (P34913 whole entry, looked up): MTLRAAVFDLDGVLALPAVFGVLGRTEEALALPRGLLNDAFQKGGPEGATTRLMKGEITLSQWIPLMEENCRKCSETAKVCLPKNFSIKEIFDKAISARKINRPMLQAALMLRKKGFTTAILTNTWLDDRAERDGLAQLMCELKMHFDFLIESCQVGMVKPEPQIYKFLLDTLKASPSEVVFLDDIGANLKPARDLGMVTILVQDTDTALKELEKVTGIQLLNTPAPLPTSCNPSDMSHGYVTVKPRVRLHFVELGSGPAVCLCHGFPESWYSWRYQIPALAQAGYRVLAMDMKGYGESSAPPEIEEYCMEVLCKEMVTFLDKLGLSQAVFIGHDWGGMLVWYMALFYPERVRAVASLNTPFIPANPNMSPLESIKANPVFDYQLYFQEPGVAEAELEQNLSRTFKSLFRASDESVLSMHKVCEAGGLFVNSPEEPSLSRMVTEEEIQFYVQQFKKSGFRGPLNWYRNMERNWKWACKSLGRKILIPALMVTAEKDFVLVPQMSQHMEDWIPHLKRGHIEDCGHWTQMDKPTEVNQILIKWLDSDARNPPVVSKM
CYP2C9 activ: increases human cytochrome P450 2C9 activity; P11712; recombinant CYP2C9, luciferin-H conversion, luminescence; hits give high values; factor 1 = untreated enzyme, 0 = blocked; activation factor at 5 µM; 96,000 tested, 1.4% active; AID 1024;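 active means activation factor of 2 or more for CYP2C9 at a 5 µM dose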;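 further: 0 = sulfaphenazole-blocked wells and 1 = vehicle-only wells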
sEH inh: blocks human soluble epoxide hydrolase activity. P34913. recombinant human sEH enzymatic activity assay. inhibition, % at 2 µM. 91,000 tested, 0.34% active. AID 707; in the data active means inhibition above about 80%
Numbers without * were called inactive; · = no result given.

SMILES	CYP2C9 inh	CYP2C19 inh	CYP2C19 act	sEH act	CYP2C9 activ	sEH inh
O=C(CCCNS(=O)(=O)c1ccccc1)NCc1ccco1	-18	-13	1.1	·	1.2	·
O=C(Nc1nnc(COc2ccccc2)s1)c1ccco1	21	11	0.9	8	0.8	-10
CC(=O)Nc1ccc(-n2nnnc2SCC(=O)N2CCN(C(=O)c3ccco3)CC2)cc1	10	10	0.9	5	0.9	-2
Cc1[nH]nc2c1C(c1ccc(F)cc1)C1=C(CC(C)(C)CC1=O)N2 (stereo unspecified)	19	26	0.7	15	0.8	-15
Cn1c(SCC(=O)Nc2ccc3c(c2)OCO3)nnc1-c1cnccn1	-4	17	0.8	-7	1	6
CC(=O)C(Sc1nc(N2CCOCC2)nc(N2CCOCC2)n1)C(=O)Nc1ccccc1 (stereo unspecified)	55*	21	0.8	9	0.4	-9
CCC(Oc1ccccc1)C(=O)Nc1ccc(S(=O)(=O)Nc2cnc3ccccc3n2)cc1 (stereo unspecified)	29	6	0.9	-11	0.7	14
Cc1ccc(C(=O)N2CCN(c3cccc(Cl)c3)CC2)cc1C	-32	71*	0.3	·	1.3	·
COC(=O)c1ccc(CSc2nnc(CNC(=O)c3cccs3)o2)o1	29	38	0.6	8	0.7	-6
C=CCOc1cccc(C2C(C(=O)c3ccc(C)o3)=C(O)C(=O)N2c2nccs2)c1 (stereo unspecified)	41	47	0.5	6	0.6	-8
O=C(CCN1CCc2ccccc2CC1)c1ccc2c(c1)OCCO2	71*	55*	0.4	14	0.3	-12
Cc1nn(Cc2ccccc2)c(=O)n1N(C)c1ncc(C(F)(F)F)cc1Cl	10	67*	0.3	-9	0.9	9
CCOC(=O)Nc1ccc(=O)n(Cc2c(Cl)cccc2Cl)c1	53*	23	0.8	17	0.5	-14
CCC1(c2ccccc2)NC(=O)N(CC(=O)Nc2ccc3c(c2)OCO3)C1=O (stereo unspecified)	20	-3	1	-4	0.8	7
Cn1c(=O)c2c(nc(CN3CCC(C(N)=O)CC3)n2CCc2ccccc2)n(C)c1=O	-14	-14	1.1	-1	1.1	0
Cc1cc(/C=N/NC(N)=O)c(C)c(CO)c1	2	20	0.8	4	1	-6
Cc1ccc2c(c1)c(C)c(C)n2CC(O)Cn1nc(C)c(Br)c1C (stereo unspecified)	96*	97*	0	0	0	-1
Cc1ccc(C2CC(c3ccccc3)=NN2C(=S)Nc2ccccc2)o1 (stereo unspecified)	56*	34	0.7	-6	0.4	7
CCOC(=O)C1CCCCN1Cc1cc(Cl)ccc1O (stereo unspecified)	94*	99*	0	33	0.1	-31
CSc1nnc(-c2cnccn2)n1CCCN1CCCC1=O	4	0	1	·	1	·
O=C(NCC(c1cccnc1)N1CCN(c2ccc(F)cc2)CC1)c1ccc2c(c1)OCO2 (stereo unspecified)	80*	64*	0.4	-4	0.2	4
Cn1c(=O)c(-c2cc(Br)ccc2N)nc2ccccc21	52*	93*	0.1	-7	0.5	8
COc1ccc(C(=O)Nc2cc(C(=O)NCCc3ccccc3)ccc2Cl)cc1	83*	57*	0.4	-36	0.2	37
CC[C@@H](C)[C@H](NC(=O)OC(C)(C)C)c1nnc(S(=O)(=O)Cc2cc(C)ccc2C)o1	41	21	0.8	16	0.6	-18
O=C(Cn1nc(C(F)(F)F)c2c1CCCC2)Nc1ccc2c(c1)OCO2	53*	87*	0.1	-18	0.5	16
SMILES	CYP2C9 inh	CYP2C19 inh	CYP2C19 act	sEH act	CYP2C9 activ	sEH inh
CC(OC(=O)CN(C)S(=O)(=O)c1ccc(Cl)cc1)C(=O)Nc1cccc(Cl)c1 (stereo unspecified)	20	37	0.6	-7	0.8	5
CCOC(=O)c1ccc(NC(=O)c2cn(-c3ccccc3)nc2-c2ccncc2)cc1	31	15	0.8	6	0.7	-4
CCOC(=O)c1cc2cc(CC(=O)c3ccc(OCC)cc3O)ccc2o1	54*	69*	0.3	6	0.5	-4
Cc1noc(C)c1COC(=O)c1cc2c(C)nn(-c3ccc(F)cc3)c2s1	13	-11	1.1	·	0.9	·
COCc1nnc(NS(=O)(=O)c2c(C)cc(C)cc2C)s1	84*	5	1	7	0.2	-9
CCOc1ccc(C(C)=O)cc1COC(=O)C1=COCCO1	47	64*	0.4	9	0.5	-8
CC(=O)C1=C(O)C(=O)N(C)C1c1ccccc1F (stereo unspecified)	4	0	1	·	1	·
N#Cc1cc(C#N)c(N2CCN(c3cccc(Cl)n3)CC2)nc1N	36	98*	0	2	0.6	-1
Cc1ccc(CC(=O)NCC(C)C)cc1	15	79*	0.2	4	0.8	-4
O=C(O)CN(c1ccccc1F)S(=O)(=O)c1ccccc1	12	0	1	-2	0.9	1
CC(c1ccccc1)N1CCn2c(nc3cc(NC(=O)NC4CCCCC4)ccc32)C1 (stereo unspecified)	31	12	0.9	-97	0.7	97*
Cc1nn(Cc2ccccc2Cl)c(C)c1C(=O)N1CCN(c2ccccc2)CC1	72*	62*	0.4	3	0.3	-3
COc1ccc(-c2oc(/N=C/N3CCOCC3)c(C#N)c2-c2ccc(OC)cc2)cc1	90*	64*	0.4	·	0.1	·
CCc1c(C)nc2ncnn2c1NCCc1ccc(OC)cc1	85*	63*	0.4	3	0.1	-4
COc1cccc(OC)c1OCCN(C)C	2	7	0.9	4	1	-5
CNC(=O)c1sccc1SCc1c(Cl)cccc1Cl	12	38	0.6	0	0.9	-1
Cc1cccc(C)c1NC(=O)C1(NC(=O)C2CCCN2C(=O)OC(C)(C)C)CCCCC1 (stereo unspecified)	-12	-14	1.1	-12	1.1	12
CCOC(=O)c1cnn(-c2ccccc2)c1NC(=O)c1ccccc1C	-5	16	0.8	18	1.1	-17
C=C(C)CN=c1scc(C)n1/N=C/c1ccco1	44	88*	0.1	·	0.6	·
c1ccc(Cc2nn3c(-c4ccncc4)nnc3s2)cc1	84*	99*	0	1	0.2	2
Cc1cc(NS(=O)(=O)c2cccs2)no1	-13	-7	1.1	5	1.1	-6
CCOc1ccccc1COC(=O)c1cccc(-n2cnnn2)c1	-76	46	0.5	2	1.8	-2
CCN(CCCNC(=O)CCc1nc(-c2ccc(OC)cc2)no1)c1cccc(C)c1	87*	93*	0.1	-38	0.1	39
Cc1cc(C)n2nc(C(=O)OCCOc3cccc(Br)c3)nc2n1	11	19	0.8	·	0.9	·
Cc1ccccc1C(NC(N)=O)c1ccccc1 (stereo unspecified)	29	95*	0.1	11	0.7	-9
